# Source: PubChem BioAssay AID1508600 (Functional Genomics Laboratory (NCATS/FGL), 2020)
# Hit rate of the full screen: of about 53,000 sequences, about 3,700 (7%) were called active.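 How the source made its calls: active means gene knockdowns whose robust z-score for IL-1 alpha signal is at least 2 or at most -2, so actives lie on both sides; inactive means the rest.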 The entries come from a sample that favours actives as a whole.
# Assay: Components of the Cytosolic LPS Sensing Pathway: Gene Identification via Genome-wide siRNA Screen;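 further: robust z of the log signal after scaling to non-targeting control siRNA wells of the plate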
# Conditions: RAW264.7 macrophages, IL-1a HTRF, actives lie on both sides, screened at 100 nM (by protocol), cells primed 5 h with Pam3CSK4 first
# Summary of the method: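 Supernatant IL-1a by HTRF from RAW264.7 cells primed with Pam3CSK4 (5 hours) and transfected with LipidA (24 hour) after 48h siRNA knockdown at 100 nM; cell viability checked with CellTiter-Glo.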
row,Sequence,z-score
1,CCCUAGGGUGAUGAAGCAUTT against Ckmt2,-0.984 (inactive)
2,GGAGAUCUCCAUCAUCACCTT against Usp50,-1.52 (inactive)
3,CCAUGGCUUACGAGAGACATT against Mavs,-0.884 (inactive)
4,CGAGGGUCUGAAAAAUUACTT against Ighg,1.28 (inactive)
5,GGUGAUGAAAGGGAAUGGCTT against Rnf25,-2.53 (active)
6,GGGCUAAGGACAGAAUUACTT against Tusc2,-0.0196 (inactive)
7,GGCAGUUAGUAAGUUUAAATT against Eif5a2,1.22 (inactive)
8,GCUACUCAGUCAUUGAGCCTT against Tatdn2,-1.85 (inactive)
9,GGAGAGCGAAGAAAAAAUGTT against Birc2,-0.852 (inactive)
10,GAUGACUAGCUCUACUUUATT against Olfr738,-0.0882 (inactive)
11,GGCAAGAAAUUCUUCAGCATT against St8sia3,-1.38 (inactive)
12,GCGAUUCCUAGAGCUGAGCTT against Git1,-2.5 (active)
13,UCCACUUCACUAAUCCUGUTT against Vmn2r43,-2.52 (active)
14,CCAACUAAUCCCAUAUUCCTT against Tmem43,0.0511 (inactive)
15,GCUCAGAGCAUGUUGGUGGTT against Dstyk,-0.805 (inactive)
16,CCUAUUAAUAUGGAAAGUGTT against Arcn1,0.675 (inactive)
17,GGAGGAUUACAACACUGUUTT against Enpp3,-0.617 (inactive)
18,GGGAUAUCCUACCAGGUCATT against Ppard,-1.24 (inactive)
19,GCAUACCUAUUCACGUACGTT against Slc7a4,-0.475 (inactive)
20,GGAUGAAAAGAUUGAACUCTT against Gart,3.22 (active)
21,GGGUUAGGUUGGGAUGGAUTT against Ccnd3,-0.466 (inactive)
22,CCACCUGAAUCAUUACUCATT against Rdh19,-3.29 (active)
23,GGAUUAUGUAGAGGCCCAATT against Gngt2,-2.63 (active)

row,Sequence,z-score
1,GGUGAAAAGAUCAGAAUACTT against Fahd1,-1.03 (inactive)
2,GGAGACGAGAGGAUCCUCUTT against Chga,-1.56 (inactive)
3,GGAAGAUACUGUGGUUUAUTT against Agbl3,2.29 (active)
4,GGAAAUCGUGCGUGGCUACTT against Phpt1,1.57 (inactive)
5,CGACAUCCCAAUAAACAAGTT against Lcn3,-1.1 (inactive)
6,CCUCACAAAGCACAAUAUCTT against Sntg1,-1.46 (inactive)
7,GGAUGUGAUCAUAGCAUGGTT against Slc35e1,-2.07 (active)
8,GGUGGUGCCAAGAUGUUGUTT against Aste1,2.26 (active)
9,CGGAUAUGAGAUGAGAAUGTT against Morn4,-2.4 (active)
10,GGUGUACAGAUCUGUCUGGTT against Dkk1,2.33 (active)
11,GGAAAACUCAUCAUACCAGTT against Ugt3a1,0.737 (inactive)
12,GGAUUCAGGCUGGAAAAUATT against Clrn1,-1.04 (inactive)
13,GGAUCUCCAGAGCAGAAAATT against Nckap5,-1.64 (inactive)
14,GGUUUGCUACACUUCAGAATT against Xpr1,0.101 (inactive)
15,GGUAGUGAUCCUCAAAAAATT against Myc,1.84 (inactive)
16,GGAGGUUUUUUUGUUUUGUTT against Serpinb13,-0.614 (inactive)
17,GGUCACGAUUCUGUCAGACTT against Ctnnal1,3.57 (active)
18,GGACUUGCCUUGAUCGCUATT against Mars2,0.853 (inactive)
19,CGAGCACUAUUUUGGAUUATT against Usp12,0.0102 (inactive)
20,GGUAUUGAGUGAUAACUACTT against Klhdc7a,1.29 (inactive)
21,GCCGACUCAUGGUUUAGAATT against Tmem18,-0.0972 (inactive)
22,GGGCUAUCCUUCUGAAUUUTT against Csnk1d,1.46 (inactive)
23,GGAACAACUUUCAUCUCACTT against Anxa10,1.34 (inactive)

row,Sequence,z-score
1,CGAACCUGUUGACGGAUUCTT against Wnt1,0.563 (inactive)
2,GCCCUUGCACUAUUUUUCCTT against Olfr1218,0.902 (inactive)
3,GGAAUUUCUUCAGGACACUTT against Procr,0.278 (inactive)
4,GGUAGAAACAAAGAAAUAGTT against 9130023H24Rik,-0.183 (inactive)
5,CCUACAUCAGGUCAGCAAGTT against Mrto4,1.26 (inactive)
6,CCUUUUUGAGGAAUUUGGATT against Scaf8,-0.0964 (inactive)
7,CCCGUAUCUUUUUAGCUAATT against A630038E17Rik,0.35 (inactive)
8,GGAAUUCCUUACCUUCUUATT against Cyp2c65,-0.269 (inactive)
9,CCUUGGGAAUUACCCAGAGTT against Cage1,-0.565 (inactive)
10,GCCACAAUGUCCAAAAUUATT against Rab6a,-0.271 (inactive)
11,GGAGCUCAAGAACAGGAUGTT against Clec3b,-0.0394 (inactive)
12,GGAAAGAGGAAAUCUUUAGTT against Furin,2.04 (active)
13,CGACUCUUACCAACCUUUUTT against Lhx2,0.477 (inactive)
14,CGGAUUUUGAAGUACACCGTT against Alg8,0.207 (inactive)
15,GGUAAGCUCCAAUUAUGCCTT against Ubr3,0.0463 (inactive)
16,GCGCAAUGACGAUAAACUCTT against Sema3f,0.534 (inactive)
17,GCAAGAUUGGAAUGCUCCATT against 3830403N18Rik,0.309 (inactive)
18,GCUCCUCUCCAAGGUCAUUTT against Olfr96,0.652 (inactive)
19,GGCAAGUCUAAAAUACAUUTT against St6galnac4,-0.439 (inactive)
20,GGCUACCCUUUUGAACCUCTT against Psmd3,-2.81 (active)
21,CCUUUUCCAUGCCUACUCCTT against Bag3,0.339 (inactive)
22,GGACUUCUCCAUCCUGCUUTT against Alg1,-0.542 (inactive)
23,GCACCCUAGAGGUAAAAGATT against Taf12,-2.95 (active)
